PubChem BioAssay (Tox21)
Inconclusive results are not listed. Where a call stands in place of a potency, no number is given. Activity calls are given as the source filed them. Calls come from the whole dose curve; as a rule, active = well fitted activation curve with a large enough effect in the signal ratio in the repeat runs (not every such curve was filed as active); inconclusive = weak or mixed curves; inactive = flat fitted curve, though single readings scatter; the % refers to the signal ratio.

Assay: qHTS assay to identify small molecule agonists of the TGF-beta/Smad signaling pathway (AID 1346859)
Settings: SBE-bla HEK293T, TGF-beta/Smad beta-lactamase reporter, 5 h; series mostly up to 76.8 µM
Excerpt: U.S. Tox21 Program National Center for Advancing Translational Sciences [NCATS] NIH Chemical Genomics Center [NCGC] U.S. Environmental Protection Agency [EPA] National Institutes of Environmental Health Sciences [NIEHS] National Toxicology Program [NTP] U.S. Food and Drug Administration [FDA] Tox21 Assay Overview: Transforming growth factor beta (TGF-beta) superfamily consists of a large number of structurally related dimeric proteins that act as hormones or local mediators in regulating a wide range of biological functions. This superfamily includes TGF-betas themselves, the bone morphogenetic proteins (BMPs) and the activins. These ligands induce oligomerization of serine/threonine receptor kinases and phosphorylate the cytoplasmic signaling molecules of Smad protein family. CellSensor SBE-bla HEK 293T cell line (Life Technologies, Carlsbad, CA), responsive to TGF-beta was used to screen Tox21 10K compound library for identification of agonists/antagonists of the Smad signaling pathway. This cell line contains a beta-lactamase reporter gene under control of the Smad binding element (SBE) stably integrated into HEK 293T cells.
Tox21 Assay Protocol Summary: SBE-bla HEK 293T cells were dispensed at 4,000/well in 6 uL of assay medium into black wall/clear-bottom 1536-well plates using a Multidrop Combi (ThermoFisher Scientific, Waltham, MA) dispenser. After the assay plates were incubated at 37 C and 5% CO2 for an overnight, 23 nL of compounds dissolved in DMSO, positive controls or DMSO only was transferred to the assay plate by a Pintool station (Kalypsys, San Diego, CA). The assay plates were incubated at 37 C and 5% CO2 for 5 hr. One uL of LiveBLAzer B/G FRET substrate (Life Technologies) was added using a Flying Reagent Dispenser (Aurora Discovery, San Diego, CA) and the plates were incubated at room temperature for 2 hr. Fluorescence intensity (405 nm excitation, 460 nm and 530 nm emissions) was measured using an Envision plate reader (PerkinElmer, Shelton, CT).
Potency is the fitted concentration of half-maximal effect.

With `O=C1CC[C@@H](C(=O)O)N1` as the molecule, how does the Potency read?
Its Potency is “inactive”.

For `CCCCCCC(O)CCOC(C)=O` (stereo not given), which Potency is on record?
The Potency was “inactive”.

With `CCC1CCC(CCC(=O)O)C1` (stereo not given) as the molecule, how does the Potency read?
Its Potency is “inactive”.

For `NC(=O)c1ccccc1[N+](=O)[O-]`, which Potency is on record?
The Potency was “inactive”.

With `CC(C)c1ccc(C#N)cc1` as the molecule, how does the Potency read?
The Potency was “inactive”.

With `CCO[Si](C)(CCCOCC1CO1)OCC` (stereo not given) as the molecule, how does the Potency read?
Its Potency is “inactive”.

For `Cc1c(C2(c3cc(Br)c(O)c(Br)c3C)OS(=O)(=O)c3ccccc32)cc(Br)c(O)c1Br`, which Potency is on record?
Its Potency is “inactive”.

Which Potency does the source give for `C=CC(=O)O` here?
Its Potency is “inactive”.

For `O=c1[nH][nH]c(=O)c2cc([N+](=O)[O-])ccc12`, which Potency is on record?
The Potency was “inactive”.

With `CCCCCCCCCCCC(=O)OCC(O)CO` (stereo not given) as the molecule, how does the Potency read?
The Potency was “inactive”.

For `CCCCCCCCCCCCCCCC(=O)OCC`, which Potency is on record?
Its Potency is “inactive”.

With `COc1ccc2nc(S(=O)Cc3ncc(C)c(OC)c3C)[nH]c2c1` (stereo not given) as the molecule, how does the Potency read?
Its Potency is “inactive”.

For `CCN(CC)CC(=O)Nc1c(C)cccc1C(=O)OC`, which Potency is on record?
Its Potency is “inactive”.

For `CCCCCCCC/C=C\CCCCCCCC(=O)OCCO`, which Potency is on record?
Its Potency is “inactive”.

With `O=C(Nc1ccc(C(=O)O)c(O)c1)c1ccccc1` as the molecule, how does the Potency read?
The Potency was “inactive”.

With `Oc1cccc2[nH]ccc12` as the molecule, how does the Potency read?
The Potency was “inactive”.

With `CC(C)(C(=O)c1cccnc1)c1cccnc1` as the molecule, how does the Potency read?
Its Potency is “inactive”.

With `CC(=O)N[C@@H](Cc1ccc(O)cc1)C(=O)O` as the molecule, how does the Potency read?
Its Potency is “inactive”.

For `CC[C@H]1OC(=O)[C@H](C)[C@@H](O[C@H]2C[C@@](C)(OC)[C@@H](O)[C@H](C)O2)[C@H](C)[C@@H](O[C@@H]2O[C@H](C)C[C@H](N(C)C)[C@H]2O)[C@](C)(O)C[C@@H](C)CN(C)[C@H](C)[C@@H](O)[C@]1(C)O`, which Potency is on record?
The Potency was “inactive”.

For `CC(=O)OC(C)C[N+](C)(C)C` (stereo not given), which Potency is on record?
Its Potency is “inactive”.

With `CSSc1ccoc1C` as the molecule, how does the Potency read?
The Potency was “inactive”.

Which Potency does the source give for `CCCCCCCCCCCCCOS(=O)(=O)O` here?
Its Potency is “inactive”.

Which Potency does the source give for `CCOC(=O)c1c(N)sc2c1CCN(Cc1ccccc1)C2` here?
The Potency was 7.56 µM (active).

With `CCN(CC)C(=O)N1CCN(C)CC1` as the molecule, how does the Potency read?
The Potency was “inactive”.

For `Nc1ccc(S(=O)(=O)NCc2ccccc2)cc1`, which Potency is on record?
The Potency was “inactive”.

For `c1ccc(CCCc2ccncc2)cc1`, which Potency is on record?
The Potency was “inactive”.

With `C1CCCCC1` as the molecule, how does the Potency read?
Its Potency is “inactive”.

With `COC(=O)c1sccc1S(N)(=O)=O` as the molecule, how does the Potency read?
The Potency was “inactive”.

Which Potency does the source give for `CCOc1ncc(F)c(=O)[nH]1` here?
The Potency was “inactive”.

For `FC(F)(F)C(F)(F)C(F)(F)C(F)(F)CCI`, which Potency is on record?
Its Potency is “inactive”.

Which Potency does the source give for `Cc1c[nH]c2ccccc12` here?
Its Potency is “inactive”.

With `CN1C(CSCC(F)(F)F)Nc2cc(Cl)c(S(N)(=O)=O)cc2S1(=O)=O` (stereo not given) as the molecule, how does the Potency read?
Its Potency is “inactive”.

With `CNC1CCCN(c2c(F)cc3c(=O)c(C(=O)O)cn(C4CC4)c3c2OC)C1` (stereo not given) as the molecule, how does the Potency read?
The Potency was “inactive”.

For `COc1ccc(C2C(=O)c3ccccc3C2=O)cc1`, which Potency is on record?
The Potency was “inactive”.

Which Potency does the source give for `CC(=O)OCCC(C)CC(C)(C)C` (stereo not given) here?
The Potency was “inactive”.

With `Cc1ccc(Nc2c(F)cccc2Cl)c(CC(=O)O)c1` as the molecule, how does the Potency read?
Its Potency is “inactive”.

With `O=C(O)c1cc(Cl)cc(Cl)c1O` as the molecule, how does the Potency read?
The Potency was “inactive”.

For `CCN(CC)c1ccc(C(=C2C=CC(=[N+](CC)CC)C=C2)c2ccc(S(=O)(=O)O)cc2S(=O)(=O)[O-])cc1`, which Potency is on record?
The Potency was “inactive”.

Which Potency does the source give for `Nc1ccc(N=Nc2ccc(N)cc2)cc1` here?
The Potency was “inactive”.

For `Cc1cc(CCC(=O)OCCOCCOCCOC(=O)CCc2cc(C)c(O)c(C(C)(C)C)c2)cc(C(C)(C)C)c1O`, which Potency is on record?
Its Potency is “inactive”.
